The values that follow come from PubChem BioAssay AID652257 (The Scripps Research Institute Molecular Screening Center, 2013).

Out of some 370,000 compounds screened, about 4,800 (1.3%) were called active. Only a selection was taken, and actives are over-represented in it overall. Unmarked numbers belong to inactive results.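 The calls were made as follows: active = inhibition above about 21% made by adding two undisclosed values (limit read from the data); inactive = the rest.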

Chain of Protein arginine N-methyltransferase 1 (Homo sapiens) (Q99873 whole entry, looked up): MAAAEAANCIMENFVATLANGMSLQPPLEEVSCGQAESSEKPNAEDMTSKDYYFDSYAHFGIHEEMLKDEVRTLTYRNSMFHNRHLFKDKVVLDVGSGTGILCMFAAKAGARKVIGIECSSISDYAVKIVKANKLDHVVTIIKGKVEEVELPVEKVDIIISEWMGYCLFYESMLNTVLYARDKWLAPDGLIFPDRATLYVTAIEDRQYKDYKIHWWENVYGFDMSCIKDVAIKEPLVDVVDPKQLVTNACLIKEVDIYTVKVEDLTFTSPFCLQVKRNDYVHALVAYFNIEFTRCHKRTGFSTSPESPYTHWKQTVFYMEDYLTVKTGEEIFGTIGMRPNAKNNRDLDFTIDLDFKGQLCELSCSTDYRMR

The test concerns the target Protein arginine N-methyltransferase 1 (Homo sapiens) (UniProt Q99873). In words: human PRMT1 activity-probe blockers – biochemical, fluorescence polarization, primary screen (AID 652257). The note with it: recombinant PRMT1, activity-based probe fluorescence polarization; at 2.79 µM; active compounds read high. For orientation: Polarisation of emitted light reports the rotation of a fluorescent probe.
In general, inhibition refers to the drop in the measured response relative to a control, in per cent. Regarding `CCCC(C(=O)NCc1ccco1)N(C(=O)CNS(=O)(=O)c1ccccc1)C1CCCC1` (stereo unspecified), the inhibition was -1.78%.
Turning to `C=CCn1c(N)cc(=O)nc1SCC(=O)Nc1cccc2ccccc12`, the inhibition was -1.49%.
In the case of `CS(=O)(=O)N(CC(=O)N1CCN(Cc2ccccc2)CC1)c1ccc2c(c1)OCCO2`, the inhibition was -1.51%.
The figure for `COc1ccc(C(=O)OCCN(C)C2CN(Cc3cn(Cc4cccc(C)c4)nn3)S(=O)(=O)C2)cc1OC` (stereo unspecified) is -3.17%; for `CC(NCCc1ccc(S(N)(=O)=O)cc1)C(=O)NCc1ccccc1` (stereo unspecified) it is -3.01%; for `CCC(=O)N1c2ccc(S(=O)(=O)NCc3ccco3)cc2CC1C` (stereo unspecified) it is 4.05%.
In the case of `O=C1C(Cl)=C(Oc2ccccc2)C(=O)c2ccccc21`, the inhibition was 88.5% (active).
With `COC(=O)c1ccc(Cc2ccccc2)o1` the figure was -1.95%; with `COc1cccc(N2CC(NS(=O)(=O)c3cccs3)CC2=O)c1` (stereo unspecified), 0.96%.
The figure for `COC(=O)c1cc(S(=O)(=O)N2CCN(c3ccccc3C)CC2)cn1C` is -0.8%; for `O=S(=O)(NC1CC1)c1ccc(F)c(F)c1` it is 0.17%; for `O=S1(=O)c2c(cccc2N2CC[C@H](O)C2)O[C@@H]2CCN1C2` it is -1.77%.
The figure for `CCOC(=O)C(Sc1ncc(C#N)c(N)n1)C(C)C` (stereo unspecified) is 33.5% (active); for `COc1ccc(CN2CCN(Cc3cn(C)nc3-c3ccccc3)CC2CCO)c(C)c1C` (stereo unspecified) it is 0.32%.
Regarding `Cc1cc(C)c(NC(=O)CN2CCOCCOCCOCCOCC2)c(C)c1`, the inhibition is -1.78%.
With `COc1ccc(N/N=C2/CCCCC2=O)cc1` the figure was 32.7% (active).
The figure for `COc1ccccc1NC(=O)CCN1CCN(c2ccc(Cl)cc2)CC1` is 1.94%; for `O=C(Nc1ccnn1C1CCN(C/C=C/c2ccc(F)cc2)CC1)C1CCCC1` it is -2.06%; for `CCc1ccccc1N1C(=O)C2C3CC(=O)C(c4ccccc43)C2C1=O` (stereo unspecified) it is -4.03%.
For `CC1CCc2c(nc3ncnn3c2Nc2ccc(OC(F)(F)F)cc2)C1` (stereo unspecified), the inhibition is 0.92%.
In the case of `CC(C)(C)c1ccc(CSc2nnc(-c3cccs3)o2)cc1`, the inhibition was -1.14%.
With `CC(NC(=O)CSc1nc2c(cc1C#N)CN(C)CC2)c1ccccc1` (stereo unspecified) the figure was 37.7% (active).
With `COC(=O)c1ccc(SCc2ccccc2)nc1` the figure was 1.13%; with `O=C(Nc1cccc(C(=O)NC2CC2)c1)c1ccc(F)c(S(=O)(=O)N2CCOCC2)c1`, 1.48%.
With `CCOC(=O)c1c(N=CN(C)C)c(C#N)c2n1CCCC2` the figure was -2.76%; with `CN(C)C(=O)CCc1ccc2c3c([nH]c2c1)[C@]1(CCc2ccccc2)[C@@H](C(=O)N2CCCCC2)C[C@H](CC(=O)NCCC2=CCCCC2)C(=O)N1CC3`, -1.05%.
With `CCOC(=O)Cc1csc(NC(=O)CSc2nc(C)cc(=O)[nH]2)n1`, the inhibition is 63.7% (active).
The figure for `Cc1ccc(OCc2nnc(SC/C=C/c3ccccc3)n2Cc2ccco2)cc1` is -0.38%.
With `CN(C)c1ccc(Nc2c3c4c(cccc4n(C)c2=O)C(=O)c2ccccc2-3)cc1` the figure was 56.4% (active); with `COC(=O)c1cc(NS(=O)(=O)c2ccc3c(c2)c(=O)n(C)c(=O)n3C)cc(C(=O)OC)c1`, 3.19%; with `CCCC(=O)NC(Nc1ccccc1OC)C(Cl)(Cl)Cl` (stereo unspecified), 1.36%.
With `N#Cc1ccccc1OC[C@@H](O)CN1CCC(C(O)(c2ccccc2)c2ccccc2)CC1`, the inhibition was -3.45%.
With `CC(CCN1CCC(C(O)(c2ccccc2)c2ccccc2)CC1)Oc1ccc(Cl)cc1` (stereo unspecified) the figure was 0.54%; with `CCOC(=O)[C@]12CCCC=C1N(CCCOC)C(=O)[C@@H]2CC(=O)N1CCOCC1`, -11.2%.
The figure for `C=CC1=C(C(=O)O)N2C(=O)[C@@H](NC(=O)/C(=N\OCC(=O)O)c3csc(N)n3)[C@H]2SC1` is 23.7% (active).
The figure for `Cc1ccccc1CN1CCCCC(NC(=O)c2cccc(C#N)c2)C1=O` (stereo unspecified) is 1.34%; for `COC(=O)[C@]12C[C@H](CC(=O)N3CCOCC3)C(=O)N(Cc3ccc(Cl)cc3Cl)C1=C[C@H](COCc1ccccc1)O[C@@H]2C` it is 2.19%.
On to `CCc1cccc(CC)c1N1C(=O)CC(Sc2ccccc2N)C1=O` (stereo unspecified), for which the inhibition is -1.17%.
The figure for `CC(=O)Nc1nc2ncccn2c1-c1ccc(C(F)(F)F)cc1` is 5.51%; for `Cc1cc(=O)[nH]c(SCC(=O)Nc2ccc(F)cc2F)n1` it is -0.33%.
With `CCOc1cccc(/C=N/N2C(=O)CSC2=S)c1O` the figure was 63.6% (active); with `Cc1cc(-c2n[nH]c(=S)n2-c2ccc(C)c(C)c2)no1`, 4.04%.
With `O=C(Cn1cnc2ccccc21)N/N=C/c1ccco1` the figure was -1.39%; with `CN(C)C(=O)N=NC(=O)N(C)C`, 27.4% (active); with `Cc1cc(C)n2ncc(C(=O)Nc3ccc4c(c3)OCCO4)c2n1`, -2.31%.
Regarding `Brc1ccccc1C1Nc2cccc3cccc(c23)N1`, the inhibition was 39.4% (active).
With `Cc1cc2c(c(=O)n1C)C(C(C)C)C(C#N)=C(N)O2` (stereo unspecified) the figure was 2.55%; with `Cc1ccc(C(c2sc3nc(C)nn3c2O)N2CCN(c3ccccc3)CC2)cc1` (stereo unspecified), -1.11%.
The figure for `Cc1ccc(-n2c(SCC(=O)Nc3ccc(S(=O)(=O)Nc4nccs4)cc3)nnc2-c2ccccn2)cc1` is -1.31%.
With `O=C(CSc1cccc[n+]1[O-])c1ccc(-c2ccccc2)cc1`, the inhibition was 39.5% (active).
With `Cc1ccc(-n2c(SCC(=O)Nc3cccc4ccccc34)nnc2-c2ccccn2)cc1` the figure was -1.87%; with `O=C(Cn1nc([N+](=O)[O-])nc1Br)NC1CCCCC1`, -3.64%; with `C=CCN1[C@H](CC(C)C)COc2cccc(N3CCCC3)c2S1(=O)=O`, 11.6%.
`COc1ccc(-c2cc(-c3nnc(SCC(=O)Nc4cccc5ccccc45)n3N)[nH]n2)cc1`: the inhibition was 2.25%.
With `O=C(c1cc(-c2ccc(Cl)s2)nc2ccccc12)N1CCOCC1` the figure was -5.47%; with `CN1C(=O)c2cccc3c(N)ccc(c23)C1=O`, 183% (active); with `CC1(c2ccccc2Cl)NC(=O)N(CC(=O)NC(=O)NCc2ccco2)C1=O` (stereo unspecified), 5.3%.
As for `COC(=O)[C@]12C[C@H](CC(=O)N3CCN(C(=O)C4CC4)CC3)C(=O)N(CCC3=CCCCC3)C1=C[C@H](C(C)C)O[C@@H]2C1CC1`, the inhibition is 1.61%.
The figure for `COC(=O)[C@H](C(C)C)N(CCCc1cn(Cc2ccccc2)nn1)S(=O)(=O)c1ccc(F)cc1Br` is 1.25%; for `COc1ccc(N2C(=O)CC(Sc3n[nH]c(-c4ccc(C)cc4)n3)C2=O)cc1` (stereo unspecified) it is 66% (active).
The figure for `C=CCN(C)CC#Cc1ccccc1` is -2.36%; for `Cc1ccc(CN(C)C[C@@H]2OCc3cnnn3CCCC(=O)N([C@@H](C)CO)C[C@H]2C)cc1` it is -5.16%; for `Cc1cc(C(=O)OCC(=O)N2C(C)CCCC2C)c2ccccc2n1` (stereo unspecified) it is 7.6%.
The figure for `CCN1/C(=C/C(=S)Nc2ccccc2)Sc2ccccc21` is 64.6% (active); for `CC(=O)N1C(=O)/C(=C2\SC(=S)N(NC(=O)c3ccc(O)cc3)C2=O)c2ccccc21` it is 37.7% (active); for `CCOc1ccccc1N1C(=O)CC(Sc2nccc(C)n2)C1=O` (stereo unspecified) it is 14.4%.
For the compound `O=C(NC1=CC(=O)c2ccccc2C1=O)c1ccccc1`, the inhibition was 36.9% (active).
With `COc1ccccc1NC(=O)c1cc(Cl)nnc1Cl` the figure was 0.83%; with `CC(C)c1ccc(NC2CCCN(C(=O)c3ccncc3)C2)cc1` (stereo unspecified), 5.83%.
With `CCOC(=O)/C=C/C(=O)OCC(=O)NC(c1ccccc1)c1ccccc1` the figure was 8.52%; with `N#Cc1ccccc1S(=O)(=O)N1CCN(Cc2c(O)ccc3ccccc23)CC1`, 34.5% (active); with `COc1cc(NC(=S)NNC(=O)CC(C)C)c(OC)cc1Cl`, 5.88%.
As to `COc1ccc(C(=O)COC(=O)COc2ccc(C)c(C)c2)cc1`, the inhibition is 29.1% (active).
The figure for `C[C@H](C(=O)N(C)c1ccccc1)[C@@H](O)c1ccc2ccccc2c1` is 6.67%; for `COc1cccc(/C=C/C(=O)OCC(=O)N2CCCc3ccccc32)c1` it is -0.48%.
With `CC1Cn2c(nnc2-c2cccs2)S1` (stereo unspecified) the figure was 5.98%.
In the case of `O=C(Nc1cc(Cl)cc(Cl)c1)OCCN1CCCC12CCC(c1ccccc1)CC2` (stereo unspecified), the inhibition was -4.6%.
Regarding `O=C(NCCC1=CCCCC1)C1CCN(S(=O)(=O)c2ccc(Cl)s2)CC1`, the inhibition is 2.95%.
For the compound `O=C(c1cccnc1)N(c1cc2sc(=O)oc2c2ccccc12)S(=O)(=O)c1ccccc1`, the inhibition was 78.8% (active).
The figure for `CCc1ccccc1NC(=S)N(CCN1CCCCCC1)Cc1ccco1` is -6.03%; for `Cc1ccc2c(c1)N(CCCC(=O)NCc1cccnc1)C(=O)CO2` it is 0.38%.
With `COc1ccccc1-n1ccnc(SCC(=O)NC2CCCCC2)c1=O` the figure was 1.07%.
`Cc1cc(C)cc(C(=O)N2CCN=C2SCc2ccc([N+](=O)[O-])cc2)c1`: the inhibition is -6.78%.
With `CCn1c(CSCc2c(Cl)cccc2Cl)n[nH]c1=S` the figure was -0.4%; with `Cc1ccc(-c2nn(-c3ccccc3)cc2/C=C2\SC(=S)N(CCCCCC(=O)O)C2=O)o1`, 78.2% (active).
With `CN1C[C@]2(C=C3CCCCC3n3c(=O)n(-c4ccccc4)c(=O)n32)N=C1NC(=O)c1ccccc1` (stereo partly specified) the figure was 1.11%.
With `CC1(C)SC2c3ccccc3C(=O)N2[C@@H]1C(=O)NCc1ccco1` (stereo partly specified) the figure was 2.92%; with `COc1cccc(NC(=O)CSc2nccn(-c3ccc4c(c3)OCCO4)c2=O)c1`, 29.1% (active).
Consider `Cc1cc(NS(=O)(=O)c2ccc(NC(=O)CSc3nnc(-c4ccc(C(C)(C)C)cc4)n3Cc3ccco3)cc2)nc(C)n1`, for which the inhibition is 3.17%.
The figure for `CCc1ccccc1NC(=S)Nc1cc(OC)c(NC(=O)C(C)C)cc1OC` is 22.1% (active).
The figure for `O=C(O)C#Cc1cccc2ccccc12` is -1.9%.
